Assay [1] can be described thus: reducers of endogenous Her2 protein level, primary screen, SKBR3 breast tumor cells, AlphaScreen, ATP viability (AID 461;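 active means Her2 level under about 52% in both replicate screens, with viability over 70% of control, limit read from the data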;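 on Her2 level: lower value means less Her2 protein in the cells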;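 on viability: percent of carrier control wells set as 100% viability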). Conditions: 18-24 h, measured here: SKBR3 viability, ATP luminescence, at 10 µM. (In general: In Alpha technology, singlet oxygen from a donor bead excites a nearby acceptor bead.)
The target in assay [2] is Receptor tyrosine-protein kinase erbB-2 (Homo sapiens) (UniProt P04626). Described as above. The settings on record: 18-24 h, at 10 µM, stronger effect = lower value.
The nature of assay [3]: SK-BR-3 cell growth inhibitors, pilot screen, 24 h, human (AID 572).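 Further: compound exposure lasted between 18 and 24 h rather than exactly 24 h; 100% = carrier-treated control wells.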 Conditions: SK-BR-3 viability, CellTiter-Glo luminescence, at 10 µM, stronger effect = lower value. A general note: ATP-based viability assays read luminescence as a measure of living cells.
A short description of assay [4]: HUVEC growth inhibition – cell-based, human, primary screen (AID 575;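 active means viability at or below 30% in both replicate assays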;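 further: 100% = median of untreated cell wells with 0.1% DMSO on each plate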). Conditions: HUVEC proliferation, CellTiter-Glo luminescence, 72 h; at 10 µM; stronger effect = lower value.
The nature of assay [5]: reversal of MRP1-mediated doxorubicin resistance, pilot screen, H69AR cells, doxorubicin co-treatment (AID 601;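 active means viability loss from added drug above about 55%, and viability with drug at most 40%, in both replicates, limit read from the data, passing the limit was not always enough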). Conditions: CellTiter-Glo, 72 h, at 10 µM; for differential viability (reversal): stronger effect = higher value.
Assay [6] in a line: 384-well plate pilot, post-Golgi transport modulator project, inhibition of yeast transport mutant growth (AID 636; in the data active means inhibition above about 31%). Conditions: absorbance 615 nm, about 18 h, stronger effect = higher value.
The nature of assay [7]: growth suppression of yeast trafficking mutant, preliminary HTS, modulators of trafficking downstream of Golgi apparatus project, 1536-format plate, OD 615 nm (AID 637; in the data active means inhibition above about 30%). The settings on record: yeast transport mutant growth, absorbance 615 nm, 18 h; stronger effect = higher value.
Assay [8] in a line: growth inhibitors of H69AR lung tumor, primary screen, human, duplicate replicates (AID 580;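 active means viability at or under a set limit in both replicates, limit being median viability minus 3 SD, cut at about 48% in these data, passing the limit was not always enough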;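 further: 100% = mean luminescence of untreated wells and 0% = no signal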). Conditions: H69AR lung tumor cells viability, ATP luminescence, 72 h; at 10 µM; stronger effect = lower value.
Assay [9] can be described thus: OD615 S. cerevisiae growth inhibition, permissive medium, pilot counter-assay, permissive growth control for S. cerevisiae lifespan shortening project (AID 705;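 active means growth inhibition above 25% in both replicates, a cutoff set 3 SD above the mean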). The settings on record: OD615, 24 h, at 10 µM, stronger effect = higher value.
Assay [10] can be described thus: Restrictive medium S. cerevisiae growth inhibition, OD615, pilot screen of yeast lifespan reduction project, restrictive growth control (AID 706;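 active means growth inhibition above a set limit, 3 SD over mean compound inhibition, in both replicates, cut at about 43% in these data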;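 further: modified DeaD lifespan yeast strain shifted to restrictive glucose medium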). The settings on record: OD615, 48 h, at 10 µM, stronger effect = higher value.
Assay [11] is described as follows: viability gain of MRP-1-high H69AR cells under doxorubicin, pilot screen, MRP-1 activator project, CellTiter-Glo, duplicate (AID 807;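 active means viability increase at or above a cutoff of the median across tested compounds plus 3 SD, cut at about 8.5% in these data, passing the limit was not always enough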;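 further: compound pretreatment 18-22 h then 72 h combined with doxorubicin; 0% = doxorubicin alone and 100% = vehicle without doxorubicin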). The settings on record: H69AR viability with doxorubicin, CellTiter-Glo luminescence; at 10 µM; stronger effect = higher value.
Assay [12] can be described thus: growth suppression of beta-catenin knockout HCT116, pilot screen, human colon tumor cells (AID 823;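 active means cell viability at or below a set limit in both duplicate runs, the limit being the all-compound median minus 4 SD, cut at about 23% in these data, passing the limit was not always enough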;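 further: 0% = wells killed by 20 µM Hyamine and 100% = untreated DMSO cell wells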). Conditions: CellTiter-Glo, 60 h, at 10 µM, stronger effect = lower value.
A short description of assay [13]: growth suppression of PTEN-deleted HCT116, pilot screen, cell-based, HCT116 clonal line, CellTiter-Glo (AID 824;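 active means viability at or below 27.92% in each of two runs, the all-compound median minus 4 SD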;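 further: 0% = 20 µM Hyamine control and 100% = vehicle cell control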). Conditions: 60 h, at 10 µM, stronger effect = lower value.
A short description of assay [14]: inhibitors of the yeast RAM network, pilot screen, dse1pr::URA3 reporter, 5-FOA selection (AID 869;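 active means inhibition over a set limit, the all-compound mean plus 3 SD, in both replicate runs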;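 further: 0% = DMSO wells with no growth and 100% = 10 µM 1-NA-PP1 with full growth; RAM network block rescues cells from 5-FOA so hits raise OD615 growth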). Conditions: S. cerevisiae dse1pr::URA3 5-FOA growth, OD615, 2 d; at 10 µM; stronger effect = higher value; strain carries analog-sensitive mutant Cbk1 kinase.
The mark [15] stands for this setting: H69AR cells + 2 uM doxorubicin, measured here: viability with 2 uM doxorubicin, stronger effect = lower value.
The mark [16] stands for this setting: H69AR cells, compound alone cytotoxicity.

Results filed as inconclusive are left out. The source made the active and inactive calls.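 How the source made its calls, unless noted: active means viability at or below 10% of carrier control in both of two separate runs; inconclusive means viability at or below 10% in only one of the two runs; inactive means the rest.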

Chain of Receptor tyrosine-protein kinase erbB-2 (Homo sapiens) (P04626 whole entry, looked up): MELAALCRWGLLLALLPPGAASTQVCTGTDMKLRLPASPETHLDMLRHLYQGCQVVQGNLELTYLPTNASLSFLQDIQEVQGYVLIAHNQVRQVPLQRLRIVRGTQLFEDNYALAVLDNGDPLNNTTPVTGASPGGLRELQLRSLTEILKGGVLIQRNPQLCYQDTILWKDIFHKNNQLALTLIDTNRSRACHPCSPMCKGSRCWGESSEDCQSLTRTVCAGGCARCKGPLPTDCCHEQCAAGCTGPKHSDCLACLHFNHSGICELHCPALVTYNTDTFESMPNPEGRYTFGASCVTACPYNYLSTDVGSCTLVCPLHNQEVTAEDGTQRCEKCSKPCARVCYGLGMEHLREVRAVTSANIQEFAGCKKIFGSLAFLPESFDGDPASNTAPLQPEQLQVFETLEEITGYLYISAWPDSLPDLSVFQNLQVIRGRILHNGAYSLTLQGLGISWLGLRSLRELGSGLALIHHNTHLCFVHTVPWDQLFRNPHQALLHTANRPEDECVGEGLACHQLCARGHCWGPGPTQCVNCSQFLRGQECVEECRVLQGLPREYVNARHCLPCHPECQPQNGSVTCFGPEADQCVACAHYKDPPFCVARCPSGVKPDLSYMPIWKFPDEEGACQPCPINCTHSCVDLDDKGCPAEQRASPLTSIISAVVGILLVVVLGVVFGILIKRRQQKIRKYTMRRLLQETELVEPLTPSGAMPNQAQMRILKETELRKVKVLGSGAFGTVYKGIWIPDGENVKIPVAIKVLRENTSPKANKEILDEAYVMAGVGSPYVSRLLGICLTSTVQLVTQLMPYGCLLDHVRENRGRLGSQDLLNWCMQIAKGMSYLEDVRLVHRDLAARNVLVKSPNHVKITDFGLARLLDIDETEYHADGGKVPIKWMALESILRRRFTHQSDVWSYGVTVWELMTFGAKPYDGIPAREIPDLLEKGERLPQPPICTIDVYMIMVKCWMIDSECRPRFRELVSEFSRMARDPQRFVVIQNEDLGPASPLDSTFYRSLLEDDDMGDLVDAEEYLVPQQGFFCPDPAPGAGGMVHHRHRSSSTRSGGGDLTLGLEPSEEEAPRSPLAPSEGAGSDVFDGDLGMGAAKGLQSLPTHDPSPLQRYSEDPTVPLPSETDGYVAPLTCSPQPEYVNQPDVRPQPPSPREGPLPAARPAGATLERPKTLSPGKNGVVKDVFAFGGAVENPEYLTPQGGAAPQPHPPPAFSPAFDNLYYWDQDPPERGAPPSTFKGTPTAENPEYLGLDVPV

As a reminder, the viability is a read-out of living cells in per cent, often relative to untreated cells. As a reminder, the inhibition is the relative decrease from the control value, in per cent. For `CCc1cc2c(=O)c(-c3nc4ccccc4[nH]3)coc2cc1OC(=O)N1CCOCC1`, the viability is 100% in assay [1]; 100% (inactive) in assay [3]; 64.8% (inactive) in assay [4]; 71.6% in assay [5] (setting [15]); 57.7% in assay [5] (setting [16]). Besides, in assay [2], the Her2 level was 81.5% (inactive). Also, the differential viability (reversal) in assay [5] (H69AR cells + 2 uM doxorubicin) was -13.9% (inactive). The inhibition in assay [6] was -5.07% (inactive); in assay [7], -5.08% (inactive).
Take `O=C(COc1ccccc1)N1CCN(c2ncnc3c2cnn3-c2ccccc2)CC1`: the viability was 97% in assay [1], 97% (inactive) in assay [3], 58.6% (inactive) in assay [4] and 74.8% (inactive) in assay [8]. For the same compound, the Her2 level in assay [2] is 77% (inactive). For the same compound, the inhibition was -8.77% (inactive) in assay [6] and -3.65% (inactive) in assay [7].
Consider `O=c1[nH]c(=O)n([C@H]2C[C@H](O)[C@@H](CO)O2)cc1F`, for which the viability in assay [1] was 89%; in [3], 89% (inactive); in [4], 51.3% (inactive); in assay [5] (setting [15]), 57%; in assay [5] (setting [16]) it was 16.4%. The Her2 level in assay [2] was 74% (inactive). In addition, the differential viability (reversal) in [5] (H69AR cells + 2 uM doxorubicin) was -40.6% (inactive).
Turning to `CC12COC3(C(=O)Nc4ccc(Cl)cn4)CC1CCC32C` (centres undefined), the viability in [1] was 72%; in assay [3] it was 72% (inactive); in assay [4], 82.9% (inactive); in [8], 94.6% (inactive); in assay [5] (setting [15]) it was 85.1%; in assay [5] (setting [16]) it was 94.6%. The results for the viability in assay [12] and in [13] were 85.3% (inactive) and 85.7% (inactive), respectively. The Her2 level in assay [2] was 112% (inactive). Also, in [5] (H69AR cells + 2 uM doxorubicin), the differential viability (reversal) was 9.46% (inactive). Further, the figures for the inhibition in assay [6], in assay [7] and in assay [14] were 0% (inactive), -10% (inactive) and 0.735% (inactive), respectively. Further, the growth inhibition in assay [9] was -15.9% (inactive); in [10] it was -9.37% (inactive). Further, the viability increase in [11] was -0.46% (inactive).
As for `N#C/C(C(=O)NCc1ccco1)=C1/SC(Cc2ccc(F)cc2)C(=O)N1c1ccccc1` (centres undefined), the viability in [1] is 112%; in assay [3] it was 112% (inactive); in assay [4], 88.3% (inactive); in [5] (setting [15]), 58.3%; in [5] (setting [16]), 48%. Also, in assay [2], the Her2 level was 84% (inactive). The differential viability (reversal) in assay [5] (H69AR cells + 2 uM doxorubicin) was -10.3% (inactive). In addition, the inhibition in assay [6] is -3.68% (inactive); in [7], -1.64% (inactive).
For the compound `N#Cc1c(N)nc(SCc2ccncc2)c(C#N)c1-c1cccs1`, the viability was 98.5% in assay [1]; 98.5% (inactive) in assay [3]; 79% (inactive) in [4]; 14.9% in assay [5] (setting [15]); 52.3% in assay [5] (setting [16]). Further, the Her2 level in [2] is 71% (inactive). Besides, in [5] (H69AR cells + 2 uM doxorubicin), the differential viability (reversal) was 37.4% (inactive). In addition, the inhibition in assay [6] is -0.53% (inactive); in assay [7] it was 7.74% (inactive).
In the case of `Cc1ccc(CNC(=O)c2coc(=O)c3ccccc23)o1`, the viability in assay [1] was 93.5%; in [3] it was 93.5% (inactive); in assay [4] it was 81.8% (inactive); in [5] (setting [15]), 67%; in [5] (setting [16]), 42.4%. For the same compound, the Her2 level in [2] is 81% (inactive). Moreover, the differential viability (reversal) in assay [5] (H69AR cells + 2 uM doxorubicin) was -24.6% (inactive). In addition, the inhibition in assay [6] is -0.53% (inactive); in [7] it was -5.82% (inactive).
For `C=C(C)COc1ccc(-c2nc(N)ncc2Oc2ccccc2OCC)c(O)c1`, the viability in assay [1] was 79%; in assay [3], 79% (inactive); in assay [4], 85.5% (inactive); in assay [5] (setting [15]) it was 51.6%; in assay [5] (setting [16]) it was 39.1%. Moreover, the Her2 level in assay [2] was 84.5% (inactive). Moreover, the differential viability (reversal) in [5] (H69AR cells + 2 uM doxorubicin) is -12.4% (inactive). The figures for the inhibition in [6] and in [7] were -0.66% (inactive) and 24.4% (inactive), respectively.
Regarding `Cc1ccc(Cn2c(C)nc3c(c2=O)c2nc4ccccc4nc2n3Cc2ccco2)cc1`, the viability in [1] was 118%; in [3], 118% (inactive); in [4] it was 54.9% (inactive); in assay [5] (setting [15]) it was 50.5%; in [5] (setting [16]), 49%. Moreover, in assay [2], the Her2 level is 71.5% (inactive). The differential viability (reversal) in assay [5] (H69AR cells + 2 uM doxorubicin) is -1.46% (inactive). Moreover, the inhibition in assay [6] was 1.32% (inactive); in assay [7], 1.8% (inactive).

Values taken from PubChem BioAssay.
